Experimental data as given in the supplement of paper PMC10720658.
± gives the standard deviation of the averaged measurements.

System: AEK1 (Tb927.3.2440)
Test: percent reduction in TR-FRET probe signal relative to DMSO control; higher = stronger displacement of ATP-site probe (binding)
Conditions: 1 µM; incubation time 1 h

Row | SMILES | percent reduction in TR-FRET probe signal [%]
1 | Cc1[nH]c2ccccc2c1C1=C(NCCc2ccc(F)cc2)C(=O)N(C)C1=O | 8.32 ± 10
2 | O=C(/C=C/c1ccc(O)c(O)c1)c1ccc(O)cc1O [Butein] | 4.05 ± 5.4
3 | Cc1c(Cn2c(C)nc3c(C(=O)O)cc(N4CCOCC4)cc32)cccc1C(F)(F)F | 1.17 ± 7.4
4 | OCCn1cc(-c2ccc3c(c2)CC/C3=N\O)c(-c2ccncc2)n1 | -6.91 ± 7.5
5 | C=CC(=O)Nc1cccc(Nc2nc(Nc3ccc(NC4CN(CCF)C4)cc3OC)ncc2C(F)(F)F)c1 | -12.2 ± 9.2
6 | O=C(NC[C@H](O)CO)c1ccncc1Nc1ccc(I)cc1F | 8.42 ± 5
7 | O=C(/C=C/c1ccc2ccccc2n1)c1ccncc1 | -6.28 ± 6
8 | C=CC(=O)Nc1cccc(Nc2nc(Nc3ccc(N4CCN(C(C)=O)CC4)cc3OC)ncc2C(F)(F)F)c1 | -2.96 ± 7.5
9 | CN1CC[C@H](c2c(O)cc(O)c3c(=O)cc(-c4ccccc4Cl)oc23)[C@H](O)C1.Cl [Flavopiridol HCl] | -6.15 ± 9.4
10 | CN1CCN(c2ccc(Nc3cc(-c4cccc(-n5ccc6cc(C7CC7)cc(F)c6c5=O)c4CO)cn(C)c3=O)nc2)CC1 | 6.04 ± 9
11 | Cc1ccc(NC(=O)c2cccc(C(C)(C)C#N)c2)cc1Nc1ccc2ncn(C)c(=O)c2c1 | -9.01 ± 3.1
12 | Cc1cc2c(F)c(Oc3ncnn4cc(OC[C@@H](C)OC(=O)[C@H](C)N)c(C)c34)ccc2[nH]1 | 8.47 ± 14
13 | Nc1nc(NCCNc2ncc(-n3ccnc3)c(-c3ccc(Cl)cc3Cl)n2)ccc1[N+](=O)[O-] | 4.72 ± 12
